Measured values as given in the supplement of paper PMC6555819.

Columns and labels:
Assay in all cases: PBM binding z-score (relative to random genomic background probes); higher = stronger binding; sequences stand for … in GC…GCGATTGACAGCGTAGAATGAAGG
[1] = system: RARb homodimer (NR concentration 270 nM)
Summary of the method: (§1)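 Ligand-free nuclear receptor dimers were applied to custom Agilent 4×180K protein-binding microarrays whose double-stranded probes carried direct-repeat seeds, single-nucleotide variants, half-site ablations and random human genomic background sequences in 34-nt variable regions. Incubation lasted 1 h. Binding z-scores were computed against the random background probes from regression-normalized fluorescence.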

[2] = system: RARg:RXRa (NR concentration 270 nM, RXRa partner concentration 90 nM)
Summary of the method: as §1

[3] = system: RARg homodimer (NR concentration 270 nM)
Summary of the method: as §1

[4] = system: RXRa DBDmut IVT, anti-RXR (DBD mutation: RXRa K156A/R161A, NR concentration 90 nM)
Summary of the method: as §1

[5] = system: RXRa homodimer (NR concentration 180 nM)
Summary of the method: as §1

[6] = system: THRa:RXRa (NR concentration 90 nM, RXRa partner concentration 90 nM)
Summary of the method: as §1

[7] = system: THRa homodimer (NR concentration 90 nM)
Summary of the method: as §1

[8] = system: VDR homodimer (NR concentration 270 nM)
Summary of the method: as §1

Sequence | PBM binding z-score [1] | PBM binding z-score [2] | PBM binding z-score [3] | PBM binding z-score [4] | PBM binding z-score [5] | PBM binding z-score [6] | PBM binding z-score [7] | PBM binding z-score [8]
ATACCAAGGTGATCGTGAGGCCGTTGATACTAAC | 0.758 | 0.629 | 0.127 | 0.132 | 0.254 | 2.05 | 1.14 | 0.643
ATCTCTAGGTAAGCAAGTTCAGTGAATGCCGAAC | 1.09 | 0.455 | 0.778 | 0.62 | 0.3 | 0.771 | 0.165 | 2.32
CCGATTAGTTGACCATAAGGGCAACCGAAGCTCG | 2.01 | 0.824 | 0.774 | 0.777 | 0.56 | 1.7 | 0.965 | 0.334
AGAATGAGGTTAAGATCAGGGGAACAGAATACAT | 1.37 | 2.14 | 1.59 | 1.58 | 2.52 | 2.8 | 1.34 | 0.727
CGAACTAGGTCAAAGACAGTGAATCTCCGCACGC | 2.53 | 3.63 | 3.88 | 1.57 | 2.67 | 2.39 | 0.814 | 0.508
TGACCAAGGTGAAGGTCGTTGATCCCTCTGTAGA | 1.87 | 1.64 | 1.25 | -0.322 | 1.84 | 2.37 | 0.58 | 0.744
CCGACTAGGGCAAAGGTTACCATACTCAGTACGA | 2.48 | 3.78 | 2.11 | 0.743 | 4.2 | 2.14 | -0.117 | 0.229
CCGACTGGGGCAGAAAGGTTACCAAACCATCCGG | 2.23 | 1.52 | 1.35 | -0.609 | 1.66 | 0.905 | -0.598 | -0.377
CCTCGGAGGACAACAGGAGGTCAGAGGTGCCAGA | 3.4 | 3.47 | 3.16 | -0.191 | 2.1 | 2.88 | 0.822 | 1.13
GGAACGAGGGCATACGAGTTGATAGCATGGCGAT | 0.493 | 1.12 | 1.65 | 2.41 | 1.02 | 2.92 | -0.328 | 2.37
CCTAACAGGCCAGGGTCACTCAAGCATTTCGCTT | 2.8 | 3.17 | 2.48 | 0.743 | 3.37 | 3.01 | 1.15 | 1.44
CAACCTAGGTCAAGGTCAAAGTCGGTTTGTGCCA | 5.28 | 6.18 | 6.82 | 2.98 | 6 | 4.3 | 3.92 | 4.12
TCGAGTAGGGTAGGGGCATTCAGAATGGCGTCGA | 0.89 | -0.0257 | -0.315 | 0.328 | 0.411 | 0.763 | 0.794 | 0.663
CCGCCTGGGGCAAAGGTTACCATACTCAGTACGA | 2.28 | 3.48 | 1.78 | -0.0654 | 3.55 | 2.05 | 0.443 | 0.257
GCTAGCAGGCCATTTGGGTCACTCATTGACGGGC | 1.77 | 0.783 | 1.14 | 0.292 | 0.477 | 1.69 | 0.799 | 0.121
TCGCCTAGGTCATGCGGGCCAGTATAGTGTCGGC | 3.2 | 3.96 | 4.3 | 1.28 | 2.9 | 3.29 | 1.43 | 0.82
CCTACTGGGACATCAGGTCATTGATATCAACGTT | 2.48 | 1.91 | 1.87 | 0.77 | 1.54 | 3.23 | 3.41 | 2.42
TCTTGTAGATCAATACAGGTTAAGAAAGTGCGCT | 0.644 | 0.423 | 0.26 | 1.25 | 0.787 | 1.46 | -0.0772 | 0.463
CGAACTAGGTCATCCAGTACAGTGAATACATTGA | 3.05 | 3.9 | 4.84 | 2.61 | 2.78 | 3.04 | 1.43 | 2.24

Sequence | PBM binding z-score [1] | PBM binding z-score [2] | PBM binding z-score [3] | PBM binding z-score [4] | PBM binding z-score [5] | PBM binding z-score [6] | PBM binding z-score [7] | PBM binding z-score [8]
CAAACTAGGTCACCGGACGGTCAAAGTCCGCATG | 4.41 | 6.71 | 6.04 | 1.41 | 4.05 | 3.5 | 1.73 | 1.1
TCATATAGGTAAAGGTCAAAGTCGAACGATATGA | 4.51 | 6.35 | 5.87 | 1.9 | 7.64 | 3.68 | 0.708 | 2.32
AATACAGGGTCACTAGGCCAAAGTAGGTACGAAT | 3.62 | 5.16 | 4.42 | 2.71 | 5.98 | 3.48 | 1.09 | 2.19
CAAACTAGGTCAAGGTCCAAGTCGGTTTGTGCCA | 3.59 | 3.87 | 5.33 | 1.76 | 3 | 3.18 | 1.67 | 1.7
ACAGACAGGTGAGTGAAGGGAACTCAGCTGGACG | -0.231 | 0.199 | 0.0505 | -0.777 | 0.39 | 0.0282 | -0.679 | -0.331
TCTCGGAGGACACGAAATGTCAGAGCTCGACATC | 1.04 | 0.897 | 1.7 | 0.78 | 0.302 | 1.54 | 0.334 | -0.342
CGTCCAAGGTCAGCAGGTCAGTGATAGCGACGTG | 5.02 | 6.25 | 7.22 | 2.59 | 5.26 | 3.84 | 2.31 | 1.75
ATCTCTAGGTTAAGTTCAGTGAAAGATCGATAGA | 2.18 | 2.18 | 2.54 | 2.12 | 1.41 | 1.99 | 1.4 | 3.19
AACTCTAGGTAACAAGTTCAGTGAAAGAGAGGAC | 1.66 | 1.03 | 1.2 | 1.13 | 0.731 | 1.4 | 0.448 | 2.39
GGAACGAGGGCATTCGAGTCGATAGCATGGCGAT | 0.222 | 1.01 | 1.35 | 3.2 | 0.622 | 2.5 | -0.885 | 1.87
CTCGAAAGGGCGGTTGAGGTGAGTATACGGATAA | 0.872 | 0.317 | 0.636 | 0.039 | -0.0679 | 4.21 | 1.28 | 0.0137
TAGCCTAGGTTATTGGGCCAGTATAGTACGCATC | 0.536 | 0.395 | 0.586 | -0.294 | 0.452 | 0.29 | -0.377 | -0.529
TCGAGTAGGTTAGTCGGGGCACTCAGCCAACATA | 0.461 | 0.0814 | -0.0518 | 0.105 | 0.249 | 1.35 | -0.252 | 0.195
TCTGCTAGGTCAACGATGGTCTGCTAATCTGCTA | 2.72 | 3.69 | 4.4 | 0.993 | 2.25 | 2.6 | 0.712 | -0.658
CGAACTAGGTCAAGGACACTGAATCTCCGCACGC | 3.08 | 3.94 | 4.67 | 1.55 | 2.66 | 3.49 | 3.04 | 0.782
TCTTGTAGATCCAAGGTTAAGAAAGCCGAAGCCT | 0.743 | 0.336 | 0.0629 | 0.928 | 1.13 | 1.27 | 0.204 | 0.0451
CCTGCTAGGTCAATGGTCACCTAAAGCAGCTCGC | 3.18 | 3.72 | 4.05 | 2.07 | 2.43 | 2.78 | 1.32 | 0.427
GGAACGATGGCAAGTTGATAGCAGAGTTTGATGG | -0.624 | -0.353 | -0.158 | -0.0368 | -0.123 | -0.797 | -0.814 | 0.0604
AGAACGAGGGAAATGAGTTGATAGCACGGGTGGC | -0.754 | -0.0436 | 0.0126 | -0.228 | -0.0737 | -0.188 | -0.839 | 0.141

Sequence | PBM binding z-score [1] | PBM binding z-score [2] | PBM binding z-score [3] | PBM binding z-score [4] | PBM binding z-score [5] | PBM binding z-score [6] | PBM binding z-score [7] | PBM binding z-score [8]
CCTACTGGGCCAAGGTCACTGATCAGTCAAAGCA | 3.91 | 4.17 | 4.29 | 0.302 | 3.92 | 3.6 | 2.65 | 2
CTCGAAAGGTCGTGCTCAGGGGAGTATACCAAAC | 2.53 | 4.03 | 3.44 | 2.02 | 4 | 2.77 | 0.415 | 1.13
ATACCAAGGTGATCGTGAGGGCGTTGATACTAAC | 1.07 | 0.664 | 0.461 | 0.501 | 0.36 | 2.16 | 1.23 | 1.36
ATAATGAGGTTACCAAAGATCAGGGAAACGCTTG | 1.15 | 2.37 | 1.95 | 1.32 | 2.72 | 2.8 | 1.1 | 0.486
GCTAGTAGATCAAGGTTAAGAAAGACTAAGCTAA | 0.204 | 0.392 | 0.168 | -0.105 | 0.832 | 1.01 | -0.473 | -0.442
ACTATTAGTTGAGACGAGGGCAACGGATAGGTTG | 0.993 | 0.638 | 0.908 | 0.374 | 0.585 | 2.53 | 0.137 | 0.875
CGTCCCAGGTCAGCAGGTCAGTGAAAGCGACGTG | 3.99 | 4.83 | 4.51 | 0.368 | 3.25 | 3.56 | 2.19 | 0.573
TCATATAGGTAAATGCTAGCTGAAAGTCCGATCT | -0.406 | 0.14 | 0.178 | 1.68 | 0.565 | -0.388 | -0.402 | 0.142
CCAGAGAGGTGAAAGGTAACTCAGTCTGGTACGC | 1.42 | 2.57 | 1.44 | 0.39 | 3.56 | 2.1 | 0.391 | 0.0875
CATACAGGGTCAGCTAGGCCAGATTAGGGACGGC | 3.37 | 4.39 | 4.22 | 1.47 | 4.12 | 3.18 | 1.09 | 0.951
ACTATTAGTTGACTTATGGCAACCGATACGACGC | 0.102 | 0.814 | 0.872 | 0.726 | 0.823 | 0.347 | -0.0591 | 0.143
CTACCAAGGTGAACAGGGTCGTTGATTACTATTC | 1.71 | 1.51 | 1.17 | 1.08 | 1.87 | 2.87 | 1.68 | 1.92
AGAATGAGGTTAACATCAGGGAAACAGAATACAT | 0.933 | 2.72 | 2.01 | 1.29 | 3.24 | 2.91 | 0.858 | 0.64
AGAATGCGGTTAAGATCAGGGAAACAGAATACAT | -0.126 | 0.0483 | 0.299 | -0.536 | -0.0604 | 0.164 | -0.363 | -0.162
CAGCCTAGGTCAGGGCCAGTATCGGAGGAACGTT | 2.85 | 3.16 | 4.2 | -0.106 | 1.55 | 1.96 | 0.58 | -0.476
GCAGACAGGTGAATCGCAGGTAACTCAGGGTGGC | 0.0663 | 0.806 | 0.164 | -0.612 | 0.449 | 1.31 | -0.285 | -0.754
AATACAGGGTCATCGTAAGCCAGAGTACGCACAG | 3.27 | 5.55 | 4.8 | 3.07 | 6.56 | 3.68 | 1.39 | 3.12
AGTCAAAGTACACTAGGTAACGTAAGATTCAGCT | 0.288 | 0.245 | 0.909 | 1.11 | 0.318 | 0.479 | -0.0974 | 0.127
